From the supplement of paper PMC6953052
Several values for one entry are separate records, joined by “and”; a condition that tells them apart may be missing. Equal values may be shown once. ± gives the standard deviation of the averaged measurements. In all, about 1,700 compounds were measured (“fraction of GFP-LC3-positive cells (≥5 vesicles/cell)”: median about 0.058, highest 2% from about 0.59 on). What follows is part of a selection rich in the highest values, with near analogues and random picks from the rest.

The compounds below were run on CbCln3 +/+ GFP-LC3 cerebellar neuronal cells (assay: fraction of GFP-LC3-positive cells (≥5 vesicles/cell); higher = more autophagosome accumulation).
Method in brief: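 Values are the duplicate-averaged fraction of cells passing a GFP-LC3 vesicle cutoff, counted per cell in CellProfiler with out-of-focus images excluded. That cutoff is 5 or more vesicles. Wild-type or mutant CbCln3 cerebellar cells stably expressing GFP-LC3 (2 × 10^3/well, 384-well) were given ~50 nL compound in DMSO by pin transfer for 24 h at 33 °C, then fixed in 3.2% PFA and imaged at 10×, three fields per well.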

| Compound | fraction of GFP-LC3-positive cells |
| --- | --- |
| CCOC(=O)C1=C(C)NC(=S)NC1c1cccc(O)c1 (centres undefined) [Monastrol] | 0.199 |
| CNC1(C)C2CCC(C2)C1(C)C.Cl (centres undefined) [Mecamylamine hydrochloride] | 0.093 |
| CN(Cc1cnc2nc(N)nc(N)c2n1)c1ccc(C(=O)NC(CCC(=O)O)C(=O)O)cc1 (racemic) [Amethopterin (R,S)] | 0.0411 |
| CC(=O)Oc1ccc(C(c2ccc(OC(C)=O)cc2)c2ccccn2)cc1 [Bisacodyl] | 0.0605 |
| CC/C=C\C/C=C\C/C=C\C/C=C\CCCCC(=O)O [6(Z), 9(Z), 12(Z), 15(Z)-Octadecatetraenoic acid] | 0.0591 |
| CC(C(=O)O)c1ccc(-c2ccccc2)c(F)c1 (centres undefined) [Flurbiprofen] | 0.0432 |
| Cl.O=C1CC2(CCCC2)CC(=O)N1CCCCN1CCN(c2ncccn2)CC1 [Buspirone hydrochloride] | 0.0334 |
| CC(C)[N+]1(C)[C@@H]2CC[C@@H]1CC(OC(=O)C(CO)c1ccccc1)C2.[Br-] (some centres undefined) [Ipratropium bromide] | 0.0779 |
| CC[C@]12CCCN3CCc4c(n(c5ccccc45)[C@](O)(C(=O)OC)C1)[C@@H]32 [Epivincamine] | 0.0608 |
| CC(=O)N(CC(O)CN(C(C)=O)c1c(I)c(C(=O)NCC(O)CO)c(I)c(C(=O)NCC(O)CO)c1I)c1c(I)c(C(=O)NCC(O)CO)c(I)c(C(=O)NCC(O)CO)c1I (centres undefined) [Iodixanol] | 0.0455 |
| COc1ccc2cc(C(C)C(=O)O)ccc2c1 (centres undefined) [Naproxen] | 0.053 |
| CC(C)(C)C(=O)OCOC(=O)[C@@H]1N2C(=O)[C@@H](/N=C/N3CCCCCC3)[C@H]2SC1(C)C.Cl [Pivmecillinam hydrochloride] | 0.0551 |
| C[N+]1(C)CCC(OC(=O)C(O)(c2ccccc2)C2CCCC2)C1.[Br-] (centres undefined) [Glycopyrrolate] | 0.0526 |
| CCCCC/C=C\C\C=C/C=C/C=C/[C@@H](O)[C@@H](O)CCCC(=O)O | 0.0542 |
| O=C(O)c1cccnc1 [Niacin] | 0.0475 |
| CC/C=C\C/C=C\C/C=C\C/C=C\C/C=C\C/C=C\CCC(=O)O | 0.0655 |
| CC/C=C\C/C=C\C/C=C\C/C=C\C/C=C\C/C=C\CCC(=O)O [Docosahexaenoic acid (22:6 n-3)] | 0.0751 |
| CC/C=C\C/C=C\C/C=C\C/C=C\C/C=C\C/C=C\CCC(=O)O [Docosahexaenoic acid (22:6 N-3)] | 0.0787 |
| C[C@@H]1C[C@H]2[C@@H]3CCC4=CC(=O)C=C[C@]4(C)[C@@]3(F)[C@@H](O)C[C@]2(C)[C@@]1(O)C(=O)CO [dexamethasone] | 0.0637 |
| CCCCCCCC(=O)OC[C@H](CO)OC(=O)CCCCCCC | 0.0799 |
| CCCCCCCC(=O)OC[C@H](CO)OC(=O)CCCCCCC [1,2-Dioctanoyl-SN-glycerol] | 0.058 |

| Compound | fraction of GFP-LC3-positive cells |
| --- | --- |
| O=c1[nH]c(=O)n([C@H]2C[C@H](O)[C@@H](CO)O2)cc1I [Idoxuridine] | 0.122 |
| CC(C)(C)NC[C@H](O)COc1nsnc1N1CCOCC1.O=C(O)/C=C\C(=O)O [Timolol maleate salt] | 0.0791 |
| CSc1ccc2c(c1)N(CCC1CCCCN1C)c1ccccc1S2.Cl (centres undefined) [Thioridazine hydrochloride] | 0.103 |
| O=C(CCCN1CCC(O)(c2ccc(Br)cc2)CC1)c1ccc(F)cc1 [Bromperidol] | 0.0553 |
| CC(C)COCC(CN(Cc1ccccc1)c1ccccc1)N1CCCC1.Cl (centres undefined) [Bepridil hydrochloride] | 0.0674 |
| Cl.c1ccc(CN(CC2=NCCN2)c2ccccc2)cc1 [Antazoline hydrochloride] | 0.048 |
| CC(C)COCC(CN(Cc1ccccc1)c1ccccc1)N1CCCC1 (centres undefined) | 0.773 |
| NC[C@H]1O[C@H](OC2[C@@H](N)C[C@@H](N)[C@H](O)[C@H]2O[C@@H]2O[C@H](CO)[C@@H](O)[C@H]2O)[C@H](N)[C@@H](O)[C@@H]1O.O=S(=O)(O)O (some centres undefined) [Ribostamycin sulfate salt] | 0.0446 |
| CC(C[N+](C)(C)C)OC(N)=O.[Cl-] (centres undefined) [Bethanechol chloride] | 0.0276 |
| COc1cc(OC)c(C(=O)CCCN2CCCC2)c(OC)c1.Cl [Buflomedil hydrochloride] | 0.0492 |
| Nc1ccc(S(=O)(=O)Nc2ccnn2-c2ccccc2)cc1 [Sulfaphenazole] | 0.0807 |
| Cl.NCc1ccc(S(N)(=O)=O)cc1 [Mafenide hydrochloride] | 0.087 |
| CCCCOc1cc(C(=O)OCCN(CC)CC)ccc1N.Cl [Benoxinate hydrochloride] | 0.0443 |
| C[N+](C)(C)CCCCCC[N+](C)(C)C.O.O.[Br-].[Br-] [Hexamethonium dibromide dihydrate] | 0.0307 |
| O=S(=O)(NCCNC/C=C/c1ccc(Br)cc1)c1cccc2cnccc12 | 0.0303 ± 0.022 |
| CS(=O)(=O)Nc1ccc([N+](=O)[O-])cc1Oc1ccccc1 [Nimesulide] | 0.0281 |
| Cn1c([N+](=O)[O-])cnc1COC(N)=O [Ronidazole] | 0.116 |
| NC(=O)c1ccc(-c2nc(-c3ccc4c(c3)OCO4)c(-c3ccccn3)[nH]2)cc1 | 0.0591 |
| CCCCC/C=C\C/C=C\CCCCCCCC(N)=O | 0.0698 |
| CCCCC/C=C\C/C=C\CCCCCCCC(N)=O [Linoleamide] | 0.0419 |
| C=C(C)[C@@H]1CC[C@]2(C(=O)O)CC[C@]3(C)[C@H](CC[C@@H]4[C@@]5(C)CC[C@H](O)C(C)(C)[C@@H]5CC[C@]43C)[C@@H]12 [Betulinic acid] | 0.0607 |

| Compound | fraction of GFP-LC3-positive cells |
| --- | --- |
| CCCCC/C=C\C/C=C\C/C=C\C=C\[C@@H](O)CCCC(=O)O | 0.0555 ± 0.014 |
| Oc1cc2c(cc1O)CN(C(=S)NCCc1ccc(Cl)cc1)CCC2 [capsazepine] | 0.197 |
| O=C(Nc1ccccc1)c1cc([N+](=O)[O-])ccc1Cl | 0.0781 |
| CCC(=O)[C@@]1(C)[C@H](C)C[C@H]2[C@@H]3CCC4=CC(=O)C=C[C@]4(C)[C@H]3[C@@H](O)C[C@@]21C [Rimexolone] | 0.0676 |
| CCCCNc1cc(C(=O)O)cc(S(N)(=O)=O)c1Oc1ccccc1 [Bumetanide] | 0.0472 |
| C[C@@H](O)[C@H]1C(=O)N2C(C(=O)O)=C(SCCNC=N)C[C@H]12 [Imipenem] | 0.032 |
| CCCCCN(CCCCC)C(=O)C(CCC(=O)[O-])NC(=O)c1ccc(Cl)c(Cl)c1.[Na+] (centres undefined) [Lorglumide sodium salt] | 0.0541 |
| Cc1[nH]c(=O)c(C#N)cc1-c1ccncc1 [Milrinone] | 0.0445 |
| CC(N/C(=N/C#N)Nc1ccncc1)C(C)(C)C (centres undefined) [Pinacidil] | 0.0667 |
| CCCCC[C@H](O)CC(=O)CCc1ccc(O)c(OC)c1 | 0.0534 |
| CN1CCN2c3ccccc3Cc3ccccc3C2C1.Cl (centres undefined) [Mianserine hydrochloride] | 0.0536 |
| CC(C)C[C@@H](C=O)NC(=O)[C@H](CC(C)C)NC(=O)OCc1ccccc1 | 0.0921 |
| CCCC[C@@H](C=O)NC(=O)[C@H](CC(C)C)NC(=O)OCc1ccccc1 [calpeptin] | 0.0616 |
| CC(C)C[C@@H](C=O)NC(=O)[C@H](CC(C)C)NC(=O)[C@H](CC(C)C)NC(=O)OCc1ccccc1 | 0.736 ± 0.077 |
| CCCC[C@@H](C=O)NC(=O)[C@H](CC(C)C)NC(=O)OCc1ccccc1 | 0.088 |
| CC/C(=C(/CC)c1ccc(O)cc1)c1ccc(O)cc1 [Diethylstilbestrol] | 0.0323 |
| O=C(/C=C/c1ccc(O)c(O)c1)O[C@@H]1C[C@](O)(C(=O)O)C[C@@H](O)[C@H]1O [Chlorogenic acid] | 0.0755 |
| O=C(/C=C/c1ccc(O)c(O)c1)OCCc1ccccc1 | 0.624 |
| O=C(O)/C=C/c1ccc(O)c(O)c1 [Caffeic acid] | 0.0546 |
| FC(F)(F)c1ccccc1-n1ccnc1 | 0.0512 |
| O=C(O)CCc1nc(-c2ccccc2)c(-c2ccccc2)o1 [Oxaprozin] | 0.047 |

| Compound | fraction of GFP-LC3-positive cells |
| --- | --- |
| COc1ccc2c(c1)C(=O)N(CCc1ccc(S(=O)(=O)NC(=O)NC3CCCCC3)cc1)C(=O)C2(C)C [Gliquidone] | 0.0709 |
| CC(C(=O)[O-])c1cccc(Oc2ccccc2)c1.CC(C(=O)[O-])c1cccc(Oc2ccccc2)c1.CC(C(=O)[O-])c1cccc(Oc2ccccc2)c1.O.O.[Ca+2] (centres undefined) [Fenoprofen calcium salt dihydrate] | 0.0249 |
| C[N+](C)(CCOc1ccccc1)Cc1ccccc1.O=C([O-])c1cc2ccccc2cc1O [Bephenium hydroxynaphthoate] | 0.0458 |
| Cc1ccc(NC(=O)c2cccc(N(C)C)c2)cc1NC(=O)c1ccc(O)cc1 | 0.0842 and 0.161 |
| CCCCCCCC/C=C\CCCCCCCC(N)=O | 0.0449 |
| Cl.Clc1ccc(Cn2c(CN3CCCC3)nc3ccccc32)cc1 [Clemizole hydrochloride] | 0.063 |
| CCN(CC)CCOc1ccc(/C(=C(/Cl)c2ccccc2)c2ccccc2)cc1.O=C(O)CC(O)(CC(=O)O)C(=O)O [Clomiphene citrate (Z,E)] | 0.0397 |
| CCOc1ccc(Cc2nccc3cc(OCC)c(OCC)cc23)cc1OCC.Cl [Ethaverine hydrochloride] | 0.0346 |
| NCCc1c[nH]cn1 | 0.0411 |
| CCOC1O[C@H]([C@@H](COCc2ccccc2)OCc2ccccc2)[C@H](OCc2ccccc2)[C@H]1O (some centres undefined) [Tribenoside] | 0.102 |
| CCOC(=O)C1=C[C@]2(CC)CCCN3CCc4c(n1c1ccccc41)[C@@H]32 [Vinpocetine] | 0.0378 |
| O=C(O)c1ccc(C2=C3C=CC4=[N]3->[Mn+3]35<-[N]6=C(C=CC6=C(c6ccc(C(=O)O)cc6)c6ccc2[n]63)C(c2ccc(C(=O)O)cc2)=c2ccc([n]25)=C4c2ccc(C(=O)O)cc2)cc1.[Cl-] (centres undefined) | 0.0485 |
| COC(=O)Nc1nc2cc(Sc3ccccc3)ccc2[nH]1 [Fenbendazole] | 0.24 |
| COC(=O)Nc1nc2cc(SC(C)C)ccc2[nH]1 [Methiazole] | 0.499 |
| CCCSc1ccc2[nH]c(NC(=O)OC)nc2c1 [Albendazole] | 0.548 |
| COC(=O)Nc1nc2cc(C(=O)c3cccs3)ccc2[nH]1 [Nocodazole] | 0.627 |
| COC(=O)Nc1nc2cc(C(=O)c3ccccc3)ccc2[nH]1 [Mebendazole] | 0.619 |
| CC(C(=O)O)c1ccc(C(=O)c2cccs2)cc1 (centres undefined) [Suprofen] | 0.0679 |
| COC(=O)Nc1nc2cc(C(=O)c3cccs3)ccc2[nH]1 [nocodazole] | 0.681 |
| CCCCc1ccc2[nH]c(NC(=O)OC)nc2c1 [Parbendazole] | 0.609 |
| CCCCCCCCCCCCCCCC(=O)NCCc1ccc(O)c(O)c1 [Palmitoyl dopamine] | 0.0673 |
